According to ChEMBL document CHEMBL3988442, “University of Dundee, Small-Polar-MMV Screening Library” (2021):

What was measured:
[1] = target: T1, Aspartate--tRNA(Asp/Asn) ligase (Mycobacterium tuberculosis (strain ATCC 25618 / H37Rv)) (UniProt P9WFW3); assay: Assay for Asp RNA synthetase-1 from Mycobacterium tuberculosis; type: functional; design: scale not given: direction of the effect not stated beside the values; details: 30 µM; further: in the data most compounds retested in dose-response had high values
T1 sequence (whole entry): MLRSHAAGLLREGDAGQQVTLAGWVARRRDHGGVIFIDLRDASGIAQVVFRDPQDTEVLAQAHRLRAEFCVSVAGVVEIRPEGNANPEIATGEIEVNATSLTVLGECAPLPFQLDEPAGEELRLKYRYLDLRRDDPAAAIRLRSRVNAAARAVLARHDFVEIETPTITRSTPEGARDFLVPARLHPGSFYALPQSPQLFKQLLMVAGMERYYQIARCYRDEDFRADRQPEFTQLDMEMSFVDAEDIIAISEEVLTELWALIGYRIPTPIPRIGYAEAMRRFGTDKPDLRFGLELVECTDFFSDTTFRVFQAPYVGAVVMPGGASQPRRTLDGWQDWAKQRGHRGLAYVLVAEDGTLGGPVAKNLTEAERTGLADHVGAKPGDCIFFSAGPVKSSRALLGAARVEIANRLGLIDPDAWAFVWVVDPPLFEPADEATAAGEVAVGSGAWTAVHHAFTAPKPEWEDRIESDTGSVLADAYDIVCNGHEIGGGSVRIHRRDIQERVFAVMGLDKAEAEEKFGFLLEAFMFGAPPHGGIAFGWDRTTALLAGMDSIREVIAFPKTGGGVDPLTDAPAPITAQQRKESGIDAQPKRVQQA

[2] = target: Shiga toxin 2 (Escherichia coli O157:H7) (UniProt P09385+P09386); assay: E. coli 0.157:H7 Shiga Toxin SOP - stx2 screening assay; type: functional; design: scale not given: direction of the effect not stated beside the values; details: 30 µM

| SMILES | Percent Effect [1] [%] | Percent Effect [2] [%] |
| --- | --- | --- |
| O=C(NC1CC1)N1CCc2ncnc(-c3ccncc3)c2CC1 | 5.15 | -28.2 |
| CCc1cnc(N2CCC3(CC2)CN(c2cccnc2)C(=O)CO3)nc1 | 6.49 | -6.76 |
| Cn1ccnc1CNC1CCCN(Cc2noc(C3CC3)n2)C1 (centres undefined) | -0.413 | -13.4 |
| CN(Cc1noc(C2CC2)n1)C1CCN(Cc2nnc(C3CC3)o2)C1 (centres undefined) | 4.05 | -15.5 |
| Cc1ccc(NS(=O)(=O)c2cc3c(c(C(=O)O)c2)OCCO3)c(F)c1 | -2.58 | -5.6 |
| Cc1nc(CCNC(=O)NC2CCN(c3ncccn3)CC2)cs1 | -2.14 | -10 |
| Cc1ccc(NC2CCN(C(=O)c3cc[nH]n3)CC2)nn1 | -1.83 | 18.1 |
| Cc1cccc(CNCc2c(C)nn(C)c2N2CCOCC2)n1 | 3.77 | -0.864 |
| CN(Cc1cnccn1)C(=O)c1ccnc(OC2CCC2)c1 | 3.71 | -6.19 |
| CC(C)NC(=O)Nc1ccc(CS(=O)(=O)C(C)(C)C)cc1 | 0.689 | 0.4 |
| Cc1nccn1-c1cccc(C2CCCN2S(=O)(=O)N(C)C)n1 (centres undefined) | 1.37 | -8.96 |
| COc1c(C)cnc(CN2CCCCC2Cn2nc(C)nc2C)c1C (centres undefined) | -2.54 | -21.3 |
| CCn1ncc2c1CCCC2NCc1cccc2c1OCCO2 (centres undefined) | -2.02 | -6.1 |
| CCn1cnnc1CNC(=O)NCC(c1cccs1)N1CCCC1 (centres undefined) | -1.91 | -4.89 |
| COc1cccc(OCc2cc(C(=O)NC[C@H]3CCCN3)n[nH]2)c1 | 1 | -1.49 |
| O=C(C1CCC1)N1CCCC1c1nnc2n1CCCCC2 (centres undefined) | -0.296 | -16 |
| c1ccc(-c2cnc(CN3CCCC3Cn3cncn3)o2)cc1 (centres undefined) | -6.65 | 8.27 |
| O=C(c1ccn[nH]1)N1CCCC(n2cncn2)C1 (centres undefined) | -5.6 | -25 |
| CCn1cnnc1CNC(=O)N1CCCN(C(C)=O)CC1 | -0.98 | 25.6 |
| Cc1noc(C(C)C)c1C(=O)NCCCN1CCCC1 | 5.49 | -21.7 |
| Cc1nc(C)n(CC2CCCCN2CC(=O)N(C)Cc2ccco2)n1 (centres undefined) | 1.76 | 3.6 |
| COC(=O)c1cccc(C(=O)N2CCN(c3ccccc3F)CC2)n1 | -0.801 | -16.2 |
| COc1ccnc(N2CCN(CC(=O)N3CCOCC3)CC2)n1 | -1.91 | 26.3 |
| CCN1Cc2c(C(=O)NCC3CC3)ncn2-c2ccccc2S1(=O)=O | -3.35 | 8.11 |

| SMILES | Percent Effect [1] [%] | Percent Effect [2] [%] |
| --- | --- | --- |
| CC(C)(C)c1nnc(CN2CCn3c(nnc3C3CC3)C2)o1 | 8.8 | -5.14 |
| c1ccc(CN2CCCC2Cn2cncn2)nc1 (centres undefined) | 3.85 | -7.85 |
| CC(=O)c1c(F)cccc1N1CCC(CS(N)(=O)=O)CC1 | -3.49 | -2.68 |
| COC(CNC(=O)N1CCC(n2cncn2)CC1)c1ccccc1 (centres undefined) | -3.54 | 7.26 |
| CC(C)(C)C(O)CN1CCN(C(=O)c2cccc3ncccc23)CC1 (centres undefined) | 0.278 | -208 |
| CC(=O)c1cc(CC(=O)NCc2ccc(F)cc2)cs1 | 1.48 | -11.3 |
| CS(=O)(=O)NCC1CCCN(C(=O)COCC(F)(F)F)C1 (centres undefined) | -4.43 | -24 |
| c1cn2c(n1)CN(CC1CC1)CC(CN1CCOCC1)C2 (centres undefined) | 11.1 | -18 |
| CCc1ccsc1C(=O)N1CCN(CC(O)CC)CC1 (centres undefined) | 1.06 | -26.4 |
| Cc1noc(C2CCN(C(=O)CCNS(C)(=O)=O)CC2)n1 | -0.989 | -13.5 |
| COc1ccc(NC(=O)CCc2c(C)nc3cc(O)nn3c2C)cn1 | -0.607 | -81.2 |
| Cc1nc(C2CCCN2C(=O)c2ccccc2)ncc1C(N)=O (centres undefined) | -3.02 | -6.25 |
| Cc1cnn(CC2CCCCN2Cc2nnc(-c3ccco3)o2)c1 (centres undefined) | 11.6 | 2.18 |
| O=C(CCNC(=O)c1ccoc1)NCc1ccccc1F | 1.27 | 11.5 |
| CN1CCOC(CNC(=O)CCCOc2ccccc2F)C1 (centres undefined) | -5.14 | -33.1 |
| O=C1CCC2(CCN(Cc3nccs3)CC2)N1Cc1ccccc1 | -2.78 | 13.1 |
| CNC(=O)[C@@]12CCO[C@@H]1CCN(S(=O)(=O)c1cccnc1)C2 | 0.229 | 7.61 |
| CN(Cc1nccn1CC(F)(F)F)C(=O)c1cccc(C#N)c1 | 1.68 | -1.08 |
| COc1cc(NC(=O)c2ccccc2F)c(C(=O)N(C)C)cc1OC | 8.8 | -68.8 |
| CN1CCCC1CNC(=O)CCCOCc1ccccc1 (centres undefined) | 0.589 | 23.4 |
| O=C(c1cc(C2CC2)[nH]n1)N1CCN(Cc2ccsc2)CC1 | -6.85 | -27.3 |
| Cc1cc2n(n1)CC(CNCc1ccc(-n3cccn3)nc1)CN2 (centres undefined) | -2.59 | 3.5 |
| CSCC[C@H](N)C(=O)NCc1cc2n(n1)CCCN(C(=O)C1CCC1)C2 | -3.26 | 2.24 |
